Source: the supplement of paper PMC10849652
The full data set covers some 8,800 targets. This sample favours those with a hit. About 0.5% of all pairs of compound and target were hits.

How the values were obtained:
Test in all cases: log2 fold change, soluble protein after heating vs DMSO (PISA); higher = thermal stabilisation; K562 lysate, 10 uM; active = over 0.2 and 3.5 SD of the protein, either way, in both replicates (recomputed)
[1] = compound: C1=CC=C(C=C1)[C@H](COC2=CC3=C(C=C2)NC(=O)N3)NC(=O)C4=CC=CN(C4=O)CC5=CC(=C(C=C5)F)F
Summary of the method: (§1)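 The values are log-two fold changes in thermal stability compared with solvent controls and come from duplicates. They were obtained by TMTpro 16plex LC-MS/MS, with channel sums equalised, on the supernatant after 21,000xg for 90 min. That supernatant came from crude K562 extract at 1 mg/mL protein treated with 10 μM compound for 30 min, heated for 3 min across 48°C-58°C, pooled and brought to 0.5% NP-40 at 4°C.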

[2] = compound: CC1=C(SC2=C1C(=N[C@H](C3=NN=C(N32)C)CC(=O)N)C4=CC=C(C=C4)Cl)C
Summary of the method: as §1

[3] = compound: CC1=C2C(=CC=C1)N=C(N(C2=O)C3=CC=CC=C3C)CN4C=NC5=C(N=CN=C54)N
Summary of the method: as §1

[4] = compound: Cc1sc2c(c1C)C(c1ccc(Cl)cc1)=N[C@@H](CC(=O)OC(C)(C)C)c1nnc(C)n1-2
Summary of the method: as §1

[5] = compound: c1ccc([C@@H]2C[C@H]2NC2CCNCC2)cc1
Summary of the method: as §1

Measured: log2 fold change

EED, A0A5F9ZI63
inactive: [1] 0.022 | [2] -0.01 | [3] 0.027 | [4] -0.007 | [5] -0.011

FDFT1 (UniProt P37268)
active: [2] 0.268
inactive: [1] -0.045 | [3] 0 | [4] 0.107 | [5] -0.047

FAM120B (UniProt Q96EK7)
inactive: [1] 0.034 | [2] 0.059 | [3] -0.004 | [4] -0.016 | [5] 0.035

GEMIN5 (UniProt Q8TEQ6)
UniProt Q8TEQ6, sequence (Q8TEQ6 whole entry, looked up): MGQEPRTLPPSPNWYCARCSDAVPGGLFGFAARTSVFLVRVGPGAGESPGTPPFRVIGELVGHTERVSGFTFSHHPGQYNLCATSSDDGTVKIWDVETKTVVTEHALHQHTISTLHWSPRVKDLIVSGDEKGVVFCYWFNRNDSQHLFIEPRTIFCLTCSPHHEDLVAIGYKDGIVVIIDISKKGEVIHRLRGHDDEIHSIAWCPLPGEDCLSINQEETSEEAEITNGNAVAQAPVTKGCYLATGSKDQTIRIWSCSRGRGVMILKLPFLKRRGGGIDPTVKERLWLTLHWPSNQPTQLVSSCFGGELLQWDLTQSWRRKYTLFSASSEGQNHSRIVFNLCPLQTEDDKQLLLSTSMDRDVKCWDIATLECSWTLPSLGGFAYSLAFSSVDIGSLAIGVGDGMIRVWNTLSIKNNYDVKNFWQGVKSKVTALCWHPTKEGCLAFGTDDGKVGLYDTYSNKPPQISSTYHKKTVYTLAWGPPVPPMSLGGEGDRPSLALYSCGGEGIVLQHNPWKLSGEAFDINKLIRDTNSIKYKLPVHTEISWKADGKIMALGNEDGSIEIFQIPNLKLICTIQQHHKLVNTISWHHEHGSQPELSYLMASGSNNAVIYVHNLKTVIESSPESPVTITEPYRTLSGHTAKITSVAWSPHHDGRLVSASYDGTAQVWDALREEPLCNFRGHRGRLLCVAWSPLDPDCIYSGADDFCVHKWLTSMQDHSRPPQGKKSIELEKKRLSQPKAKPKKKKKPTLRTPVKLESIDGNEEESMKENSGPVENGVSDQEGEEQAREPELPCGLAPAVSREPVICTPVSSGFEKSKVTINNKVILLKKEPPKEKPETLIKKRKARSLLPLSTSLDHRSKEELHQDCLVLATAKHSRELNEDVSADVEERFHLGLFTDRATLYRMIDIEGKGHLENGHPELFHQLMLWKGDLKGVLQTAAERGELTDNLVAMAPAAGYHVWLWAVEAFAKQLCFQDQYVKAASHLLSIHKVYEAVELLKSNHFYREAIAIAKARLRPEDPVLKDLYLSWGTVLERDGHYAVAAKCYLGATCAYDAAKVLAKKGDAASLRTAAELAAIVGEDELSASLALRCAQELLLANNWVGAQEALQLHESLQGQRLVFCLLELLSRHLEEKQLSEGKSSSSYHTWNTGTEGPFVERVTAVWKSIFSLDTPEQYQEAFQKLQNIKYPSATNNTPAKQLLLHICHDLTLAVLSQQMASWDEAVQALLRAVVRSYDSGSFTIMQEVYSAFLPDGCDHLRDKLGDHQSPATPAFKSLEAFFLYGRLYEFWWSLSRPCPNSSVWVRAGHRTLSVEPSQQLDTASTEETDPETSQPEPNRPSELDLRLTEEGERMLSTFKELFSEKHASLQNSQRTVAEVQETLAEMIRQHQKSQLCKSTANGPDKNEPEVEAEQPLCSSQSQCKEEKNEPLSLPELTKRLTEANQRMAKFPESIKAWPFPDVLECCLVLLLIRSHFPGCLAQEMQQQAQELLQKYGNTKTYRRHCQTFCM
inactive: [1] -0.015 | [2] 0.025 | [3] 0.016 | [4] -0.002 | [5] 0.036

ENO1, A0A2R8YEM5
inactive: [1] 0.026 | [2] -0.096 | [3] -0.048 | [4] -0.028 | [5] -0.21

FLT4 (UniProt P35916)
inactive: [1] 0.006 | [2] -0.04 | [3] -0.031 | [4] 0.098 | [5] -0.408

GART (UniProt P22102)
inactive: [1] -0.04 | [2] 0.047 | [3] 0.011 | [4] 0.057 | [5] 0.042

FTL (UniProt P02792)
UniProt P02792, sequence (P02792 whole entry, looked up): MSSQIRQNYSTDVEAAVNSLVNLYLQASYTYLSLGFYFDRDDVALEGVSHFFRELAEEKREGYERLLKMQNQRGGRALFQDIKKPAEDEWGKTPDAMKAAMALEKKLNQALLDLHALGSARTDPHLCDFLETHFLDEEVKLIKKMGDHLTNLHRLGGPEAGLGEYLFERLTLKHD
inactive: [1] -0.067 | [2] 0.127 | [3] -0.034 | [4] -0.03 | [5] -0.031

FXR2 (UniProt P51116)
UniProt P51116, sequence (P51116 whole entry, looked up): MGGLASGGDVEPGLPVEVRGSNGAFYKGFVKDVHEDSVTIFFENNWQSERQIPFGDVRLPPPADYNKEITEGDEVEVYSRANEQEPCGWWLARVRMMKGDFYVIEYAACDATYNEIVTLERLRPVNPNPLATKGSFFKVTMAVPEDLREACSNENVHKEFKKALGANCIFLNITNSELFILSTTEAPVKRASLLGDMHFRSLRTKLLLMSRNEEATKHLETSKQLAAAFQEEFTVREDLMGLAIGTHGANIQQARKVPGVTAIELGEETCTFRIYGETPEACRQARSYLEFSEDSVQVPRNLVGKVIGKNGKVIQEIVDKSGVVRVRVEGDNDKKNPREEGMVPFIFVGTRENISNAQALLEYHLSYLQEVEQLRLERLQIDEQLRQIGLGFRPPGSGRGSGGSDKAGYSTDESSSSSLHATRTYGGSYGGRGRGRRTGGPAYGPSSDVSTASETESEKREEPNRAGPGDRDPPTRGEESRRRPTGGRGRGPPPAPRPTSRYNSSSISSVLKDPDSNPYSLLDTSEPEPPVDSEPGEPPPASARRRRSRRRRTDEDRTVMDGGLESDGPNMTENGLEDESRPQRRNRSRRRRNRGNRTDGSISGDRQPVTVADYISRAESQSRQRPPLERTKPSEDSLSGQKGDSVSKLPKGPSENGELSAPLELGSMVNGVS
inactive: [1] -0.021 | [2] -0.011 | [3] 0.032 | [4] -0.014 | [5] 0.054

EWSR1 (UniProt H7BY36)
inactive: [1] -0.079 | [2] -0.06 | [3] 0.091 | [4] -0.058 | [5] 0.061

FHOD1 (UniProt Q9Y613)
inactive: [1] -0.041 | [2] 0.006 | [3] 0.043 | [4] 0.029 | [5] 0.027

ESPL1 (UniProt Q14674)
inactive: [1] 0.016 | [2] 0.129 | [3] 0.251 | [4] 0.136 | [5] 0.077

EEF1AKMT4 (UniProt P0DPD7)
UniProt P0DPD7, sequence (P0DPD7 whole entry, looked up): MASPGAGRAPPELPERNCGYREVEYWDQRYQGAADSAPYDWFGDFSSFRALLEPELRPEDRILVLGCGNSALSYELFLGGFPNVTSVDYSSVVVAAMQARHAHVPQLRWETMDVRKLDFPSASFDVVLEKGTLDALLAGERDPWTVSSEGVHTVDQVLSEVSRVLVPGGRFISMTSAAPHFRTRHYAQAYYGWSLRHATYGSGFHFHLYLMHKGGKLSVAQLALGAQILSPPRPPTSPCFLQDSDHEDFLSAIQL
inactive: [1] -0.061 | [2] 0.027 | [3] -0.036 | [4] 0.017 | [5] -0.063

FBLL1 (UniProt A6NHQ2)
inactive: [1] -0.017 | [2] 0.013 | [3] 0.037 | [4] -0.002 | [5] -0.062

FBXO9 (UniProt Q9UK97)
UniProt Q9UK97, sequence (Q9UK97 whole entry, looked up): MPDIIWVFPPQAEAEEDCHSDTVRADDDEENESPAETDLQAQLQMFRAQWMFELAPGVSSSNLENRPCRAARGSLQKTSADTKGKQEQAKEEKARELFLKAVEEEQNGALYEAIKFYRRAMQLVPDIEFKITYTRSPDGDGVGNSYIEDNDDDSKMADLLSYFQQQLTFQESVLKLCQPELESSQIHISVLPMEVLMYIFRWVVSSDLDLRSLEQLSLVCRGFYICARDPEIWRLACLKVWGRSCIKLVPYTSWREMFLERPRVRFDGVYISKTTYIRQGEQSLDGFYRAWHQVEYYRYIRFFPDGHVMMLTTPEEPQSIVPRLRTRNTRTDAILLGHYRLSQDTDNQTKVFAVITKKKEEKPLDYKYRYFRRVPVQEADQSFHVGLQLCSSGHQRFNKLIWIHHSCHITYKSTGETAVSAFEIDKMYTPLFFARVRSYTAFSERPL
inactive: [1] -0.07 | [2] -0.112 | [3] -0.002 | [4] 0.089 | [5] 0.095

GCLM (UniProt P48507)
UniProt P48507, sequence (P48507 whole entry, looked up): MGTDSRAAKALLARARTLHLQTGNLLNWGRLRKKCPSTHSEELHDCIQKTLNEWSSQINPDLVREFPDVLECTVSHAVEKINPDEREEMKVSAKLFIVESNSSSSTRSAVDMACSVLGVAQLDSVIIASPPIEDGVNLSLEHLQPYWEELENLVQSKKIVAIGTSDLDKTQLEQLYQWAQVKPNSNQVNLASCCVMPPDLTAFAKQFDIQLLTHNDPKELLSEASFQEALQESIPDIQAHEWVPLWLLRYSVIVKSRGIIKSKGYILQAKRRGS
inactive: [1] 0.01 | [2] -0.041 | [3] 0.02 | [4] 0.008 | [5] 0.006

FAM114A2 (UniProt Q9NRY5)
inactive: [1] 0.073 | [2] -0.002 | [3] -0.027 | [4] 0.019 | [5] 0.035

DVL2 (UniProt O14641)
UniProt O14641, sequence (O14641 whole entry, looked up): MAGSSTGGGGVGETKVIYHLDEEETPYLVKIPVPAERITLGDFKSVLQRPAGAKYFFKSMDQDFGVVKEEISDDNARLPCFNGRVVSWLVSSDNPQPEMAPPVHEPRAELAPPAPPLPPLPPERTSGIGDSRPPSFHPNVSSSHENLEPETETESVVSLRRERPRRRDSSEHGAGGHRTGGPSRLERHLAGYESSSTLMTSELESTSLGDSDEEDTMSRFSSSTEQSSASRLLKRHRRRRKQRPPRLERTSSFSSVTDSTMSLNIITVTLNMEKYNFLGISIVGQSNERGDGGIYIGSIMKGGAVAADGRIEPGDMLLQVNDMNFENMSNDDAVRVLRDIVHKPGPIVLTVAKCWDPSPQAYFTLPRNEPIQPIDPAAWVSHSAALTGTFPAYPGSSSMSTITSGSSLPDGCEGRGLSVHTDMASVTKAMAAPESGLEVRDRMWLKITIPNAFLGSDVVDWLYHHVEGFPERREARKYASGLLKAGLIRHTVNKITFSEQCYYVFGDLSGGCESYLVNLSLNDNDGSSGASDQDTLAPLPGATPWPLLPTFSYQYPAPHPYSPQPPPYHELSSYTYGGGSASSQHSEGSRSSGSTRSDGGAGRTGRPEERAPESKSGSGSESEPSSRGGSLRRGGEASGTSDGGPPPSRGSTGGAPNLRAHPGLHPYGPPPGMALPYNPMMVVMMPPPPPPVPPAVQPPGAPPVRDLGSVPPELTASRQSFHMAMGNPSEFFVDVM
inactive: [1] -0.012 | [2] -0.01 | [3] 0.032 | [4] 0.098 | [5] -0.017

EEF1A1P5 (UniProt Q5VTE0)
UniProt Q5VTE0, sequence (Q5VTE0 whole entry, looked up): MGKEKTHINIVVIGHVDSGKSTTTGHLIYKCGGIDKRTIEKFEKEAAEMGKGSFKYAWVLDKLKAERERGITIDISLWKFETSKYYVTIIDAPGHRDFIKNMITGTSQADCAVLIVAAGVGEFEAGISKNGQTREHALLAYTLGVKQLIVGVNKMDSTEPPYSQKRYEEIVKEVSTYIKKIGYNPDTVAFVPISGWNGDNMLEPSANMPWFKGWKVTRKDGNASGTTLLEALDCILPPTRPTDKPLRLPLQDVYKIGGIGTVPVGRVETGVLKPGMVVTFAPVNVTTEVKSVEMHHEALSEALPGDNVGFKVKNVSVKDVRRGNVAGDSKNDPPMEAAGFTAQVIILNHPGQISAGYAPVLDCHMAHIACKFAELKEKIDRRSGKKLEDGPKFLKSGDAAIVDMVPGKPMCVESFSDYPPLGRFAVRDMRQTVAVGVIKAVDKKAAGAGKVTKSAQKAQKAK
inactive: [1] 0.006 | [2] 0.011 | [3] 0.004 | [4] -0.067 | [5] -0.036

FTSJ3 (UniProt Q8IY81)
inactive: [1] 0.022 | [2] -0.051 | [3] -0.007 | [4] -0.003 | [5] 0.083

GGA2 (UniProt Q9UJY4)
inactive: [1] -0.055 | [2] 0.011 | [3] -0.085 | [4] 0.062 | [5] 0.032

GCDH (UniProt Q92947)
UniProt Q92947, sequence (Q92947 whole entry, looked up): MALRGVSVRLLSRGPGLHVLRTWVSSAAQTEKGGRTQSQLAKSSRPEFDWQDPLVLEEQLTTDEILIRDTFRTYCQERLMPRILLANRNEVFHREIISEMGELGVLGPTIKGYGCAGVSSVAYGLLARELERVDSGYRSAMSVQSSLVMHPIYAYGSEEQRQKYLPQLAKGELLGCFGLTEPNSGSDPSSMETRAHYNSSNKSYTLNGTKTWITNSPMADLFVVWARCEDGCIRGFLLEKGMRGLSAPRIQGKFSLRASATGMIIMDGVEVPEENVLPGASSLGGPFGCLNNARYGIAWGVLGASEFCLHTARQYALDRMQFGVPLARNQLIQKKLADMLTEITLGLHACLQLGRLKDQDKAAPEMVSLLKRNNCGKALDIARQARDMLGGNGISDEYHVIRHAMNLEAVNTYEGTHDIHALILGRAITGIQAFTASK
inactive: [1] 0.034 | [2] -0.032 | [3] -0.022 | [4] -0.008 | [5] -0.004

EIF2AK1 (UniProt Q9BQI3)
inactive: [1] 0.006 | [2] -0.035 | [3] -0.007 | [4] -0.022 | [5] -0.041

FAM118B (UniProt Q9BPY3)
inactive: [1] -0.025 | [2] -0.062 | [3] -0.01 | [4] -0.018 | [5] 0.01

DYRK1A (UniProt Q13627)
inactive: [1] -0.019 | [2] 0.003 | [3] -0.014 | [4] 0.019 | [5] 0.031
